Screens as filed in PubChem BioAssay.
An excerpt weighted towards active compounds, which were near 2.8% of everything screened.
MsrA inh: inhibitors of bovine MsrA; purified bovine MsrA, absorbance read-out; 360,000 compounds, 0.75% hits; AID 651718; inhibition, % at 15.5 µM; in the data active = inhibition above about 4.5%
rCAG binder-1: molecules binding r(CAG) RNA repeats; r(CAG) RNA repeat, TO-PRO-1 dye displacement fluorescence; inhibition, % at 3 µM; 370,000 compounds, 1.3% hits; AID 651821;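 active = inhibition above the plate cutoff, the mean of all test compounds on that plate plus 3 SD, cut at about 35% in these data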;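 also: higher means more dye released from RNA so lower well fluorescence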
HGIII-sPLA2 inh: Blocks human group III sPLA2 activity; Q9NZ20; QFRET BODIPY PC-A2 liposome hydrolysis, fluorescence; inhibition, % at 12.2 µM; 370,000 compounds, 0.56% hits; AID 743126;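 active = inhibition above mean plus 3 SD of compounds lying within the high and low control bounds, cut at about 19% in these data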
Target sequence (Q9NZ20 whole entry, looked up): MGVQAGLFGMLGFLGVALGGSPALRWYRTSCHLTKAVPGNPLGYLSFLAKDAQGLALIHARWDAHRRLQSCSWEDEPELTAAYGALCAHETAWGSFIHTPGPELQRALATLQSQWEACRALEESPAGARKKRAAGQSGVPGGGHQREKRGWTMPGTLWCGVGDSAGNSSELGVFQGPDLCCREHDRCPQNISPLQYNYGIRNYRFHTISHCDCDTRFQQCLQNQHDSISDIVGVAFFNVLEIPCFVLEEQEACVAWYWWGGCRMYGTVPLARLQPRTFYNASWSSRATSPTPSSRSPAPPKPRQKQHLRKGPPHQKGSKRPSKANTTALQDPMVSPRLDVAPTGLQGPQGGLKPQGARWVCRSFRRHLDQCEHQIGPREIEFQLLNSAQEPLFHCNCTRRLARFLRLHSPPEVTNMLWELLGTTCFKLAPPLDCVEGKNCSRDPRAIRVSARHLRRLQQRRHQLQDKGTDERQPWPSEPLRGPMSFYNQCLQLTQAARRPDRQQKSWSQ
MsrA act: activates bovine MsrA enzyme. purified bovine MsrA, absorbance read-out. activation, % at 10.6 µM. 360,000 compounds, 0.3% hits; in the data active = activation above about 7.5%
rCAG bind conf: r(CAG) RNA repeat binding, confirmation | shares compounds with rCAG binder-1 | 4,300 compounds, 70% hits | inhibition, % at 3 µM | TO-PRO-1 dye displacement fluorescence;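 active = inhibition above a per-plate cutoff, the mean inhibition of sample wells plus 3 SD, cut at about 35% in these data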;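 also: loss of TO-PRO-1 fluorescence as compound displaces dye from 1x1 AA loop RNA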
dCAG dye counter: DNA CAG dye complex inhibition counter-screen. 4,300 compounds, 94% hits. shares compounds with rCAG binder-1. inhibition, % at 3 µM. AID 652068. d(CAG) DNA oligo TO-PRO-1 dye displacement, fluorescence;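 active = inhibition above its plate's cutoff, the mean test-well inhibition plus 3 SD, cut at about 4.8% in these data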;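 also: hits displace the dye from DNA and so lower well fluorescence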
DNA CAG DR: DNA CAG dye complex inhibition, dose response counter-screen; shares compounds with rCAG binder-1; DNA CAG/GTC duplex TO-PRO-1 dye displacement fluorescence; IC50, µM; 250 compounds, 20% hits; in the data active = IC50 below about 10 µM
dCAG DNA bind: counter-screen for rCAG binders: DNA CAG TO-PRO-1 complex inhibitors, late stage. IC50, µM. shares compounds with rCAG binder-1. d(CAG) DNA duplex TO-PRO-1 dye displacement, fluorescence. 30 compounds, 80% hits
rCAG binder-2: molecules binding r(CAG) RNA repeats, late stage dose response; shares compounds with rCAG binder-1; r(CAG) RNA TO-PRO-1 dye displacement, fluorescence; IC50, µM; 30 compounds, 100% hits; AID 720651
Numbers stand for hits; – = inactive; · = no result shown. Unless noted, no rule for the calls is given here.

SMILES	MsrA inh	rCAG binder-1	HGIII-sPLA2 inh	MsrA act	rCAG bind conf	dCAG dye counter	others
CCOc1c2ccc(C(=O)NCc3ccc(OC)cc3)cc2nn1CCOC	–	–	–	–	·	·
O=C(NCc1cccs1)C1Cc2c(-c3ccccc3Oc3ccccc3)ccnc2O1 (stereo not drawn)	–	–	–	–	·	·
O=C(O)CCCCCn1c(O)c(C=C2N=c3ccccc3=N2)sc1=S	–	83.5	–	–	64.6	29.0	DNA CAG DR=–;dCAG DNA bind=2.41;rCAG binder-2=0.981
O=C(O)c1cc([N+](=O)[O-])cc([N+](=O)[O-])c1N1CCN(c2cccc(C(F)(F)F)c2)CC1	–	40.6	–	–	–	5.7
CCOC(=O)C1=C(N)n2c(s/c(=C\c3ccco3)c2=O)=C(C(=O)OCC)C1c1ccco1 (stereo not drawn)	·	·	·	–	·	·
Cc1cc(-c2csc(NC(=O)c3ccc(=O)[nH]c3)n2)c(C)n1Cc1ccccc1	–	–	–	–	·	·
CSc1ccc(S(=O)(=O)NCC(=O)OCC(=O)NCC2CCCO2)cc1[N+](=O)[O-] (stereo not drawn)	–	–	–	–	·	·
COc1ccc([C@@H]2CC=C(C(=O)O)[C@H](c3ccc(F)cc3)N2S(=O)(=O)c2ccccc2C)cc1	–	59	–	–	45	13
Cc1ccc(S(=O)(=O)NC(=O)c2cc(C)n(-c3cc(S(=O)(=O)N4CCOCC4)ccc3N3CCCC3)c2C)cc1	–	36.2	–	–	49.1	15.3
COc1cc(NS(=O)(=O)c2ccc(NC(=O)COc3ccccc3Cl)cc2)nc(OC)n1	–	64.5	–	·	38.4	12.2
CCOC(=O)N1CCN(Cc2nc3cc(NC(=O)CC)ccc3n2C)CC1	–	–	–	–	·	·
CCCc1nc2c(=O)n(C)c(=O)[nH]c2n1C	–	–	–	–	·	·
CCN(CC)CCOC(=O)c1cccc(OC)c1	–	–	–	–	·	·
CCOc1cc(/C=C(/C#N)c2nc3ccccc3[nH]2)ccc1OCc1ccc(C(=O)O)o1	–	49	–	–	39	8.6
CCOc1ccc(S(=O)(=O)Nc2cc(NS(=O)(=O)c3ccc(OCC)cc3)cc(C(=O)O)c2)cc1	–	58.4	–	–	60.2	24.5
O=[N+]([O-])c1ccc(-c2nc(Nc3cccc(O)c3)c3ccccc3n2)cc1	–	48	–	–	–	13
COc1ccc(C(=O)O)cc1NC(=S)NC(=O)c1ccc(-c2ccc(Cl)cc2)o1	–	39.8	–	–	71.7	32.3	DNA CAG DR=7.69
O=C(Nc1cccc(F)c1)c1cccc2c1C(=O)N(C1CCCCC1)C2	–	–	–	–	·	·
CC(C)Cc1cc(C(=O)N2CCCC(C(=O)c3cc(F)ccc3F)C2)n(C)n1 (stereo not drawn)	–	–	–	–	·	·
Cc1cccc(NC(=O)CSCC(=O)Nc2cc(C(F)(F)F)ccc2N2CCOCC2)c1	–	–	–	–	·	·
O=C1c2ccccc2-c2cccnc21	–	–	–	–	·	·
COC(=O)C1=C(C)Nc2ncnn2C1c1ccccn1 (stereo not drawn)	–	–	–	–	·	·
Cc1ccc(-n2c(SCC(=O)Nc3ccc(S(=O)(=O)Nc4nccs4)cc3)nnc2-c2cccs2)cc1	·	71	–	·	67	25
COc1ccc(-c2nn(-c3ccccc3)cc2/C=C(\CC(=O)O)c2nc3ccccc3s2)cc1OC	–	53	–	–	64	22
O=C(Nc1ccccc1)c1cccc(C(F)(F)F)c1	–	–	–	–	·	·
SMILES	MsrA inh	rCAG binder-1	HGIII-sPLA2 inh	MsrA act	rCAG bind conf	dCAG dye counter	others
CC1=Nc2ccccc2/C1=C/c1c(N)n2c(S(=O)(=O)CC(C)C)nsc2nc1=O	–	77.9	–	–	78.3	46.0
Cc1cccc(-c2n[nH]c(=S)n2/N=C/C=C/c2ccco2)c1	–	43	31	–	–	13
Cc1cccc(-n2nc(C)c3c(C(=O)O)cc(-c4cccs4)nc32)c1	–	80.8	–	–	73.6	33.7	DNA CAG DR=6.32;dCAG DNA bind=1.41;rCAG binder-2=0.578
COc1ccccc1N1CCN(C(=O)COc2cccc3ccccc23)CC1	–	–	–	–	·	·
CCOc1ccc(Oc2ccc(NS(=O)(=O)c3ccc(CCC(=O)O)cc3)cc2)cc1	–	42.8	–	–	38.3	10.7
Fc1ccc(CSc2nncn2NCc2ccccc2)cc1	–	–	–	–	·	·
O=C(O)CSc1nc(-c2ccccc2)nc2c1oc1ccccc12	–	59	–	–	48	14
N#C/C(=N\Nc1cccc(C(F)(F)F)c1)C(=O)c1csc(-c2cccnc2)n1	–	86.3	–	–	80.0	49.2
Cc1nc2ccc(-c3nc4ccc(N)cc4[nH]3)cc2[nH]1	–	–	–	–	·	·
CCCc1cc(C(=O)Nc2cccc(-c3nn[nH]n3)c2)sc1C	–	40	–	–	35	8.5
Cc1cc(N2CCOCC2)ccc1/C=C1\NC(=O)N(CC(=O)Nc2ccccc2C)C1=O	–	–	–	–	·	·
C=CCNCc1cccn1-c1sc2c(c1C#N)CCCC2	–	–	–	–	·	·
O=C(/C=C/c1ccco1)Nc1cccc(S(=O)(=O)N2CCOCC2)c1	–	–	–	–	·	·
CCOC(=O)c1c(NC(=O)CSc2nnc(C)o2)sc(C)c1C	–	–	–	–	·	·
Cc1noc(NS(=O)(=O)c2ccc(NC(=O)COc3ccc(Cl)cc3Cl)cc2)c1C	–	77.0	–	–	69.8	22.2	DNA CAG DR=–;dCAG DNA bind=3.59;rCAG binder-2=1.28
Oc1cccc(C=NNc2ccccn2)c1	–	–	–	–	·	·
CC1=Nc2ccccc2/C1=C/c1c(N)n2c(S(=O)(=O)C(C)C)nsc2nc1=O	–	72.8	–	–	58.8	20.7
CCC(C)n1c(-c2cccc(S(=O)(=O)N(CC)CC)c2)n[nH]c1=S (stereo not drawn)	–	–	–	–	·	·
COc1cccc(NC(=O)Nc2nc(SC(C)(C)C)ns2)c1	–	74	–	–	41	32
O=C(c1ccc(NC2=NC3CS(=O)(=O)CC3S2)cc1)N1CCN(c2ccccc2)CC1 (stereo not drawn)	–	–	–	–	·	·
COc1cc(C2C(C#N)=C(N)Oc3c2ccc2ccccc32)ccc1OCC(=O)Nc1cccc(C)c1 (stereo not drawn)	–	53.0	–	–	–	10.8
Cc1cc2[nH]c(=O)c(=O)[nH]c2cc1S(=O)(=O)Nc1cccc(C)c1C	–	–	–	–	·	·
